The results in this text go back to paper PMC5515408, “Sequence-specific DNA binding by MYC/MAX to low-affinity non-E-box motifs”.

The full ranking holds about 4,500 sequences; the median of “log2 normalized fluorescence” is about -0.34, and the highest 2% start at about 3.3. Many of the other results were omitted from the sample, so the highest values are more common in it than they were.

MAX:MAX (p21), sequence (P61244 other isoform, or with tags, fused parts or gaps): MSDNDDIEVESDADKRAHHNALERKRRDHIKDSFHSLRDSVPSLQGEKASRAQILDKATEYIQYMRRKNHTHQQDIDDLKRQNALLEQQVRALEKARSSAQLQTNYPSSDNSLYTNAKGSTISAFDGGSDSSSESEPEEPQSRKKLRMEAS

This test addresses MAX:MAX (p21) (human, UniProt P61244-2 1-151). The experiment in a line: protein-binding microarray (anti-MAX antibody); PBM: 15 mM Tris-HCl pH 7.5, 100 mM KCl, 0.075% NP40, 7.5 mM beta-mercaptoethanol, 375 ng/ul BSA, 8 ng/ul poly(dA-dT):(dA-dT), 550 ng complex, 60 min, room tempe; high values mean tight binding. As to conditions: protein: recombinant; tags: 6xHis; chain copies: 2; label: 3' end of printed strand (linker) attached to glass slide; dsDNA, one strand shown. The procedure, abridged:
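Binding, given as log2 normalized fluorescence, was measured on a custom Agilent glass array. The array bore ~5000 unique 12-nt sequences spotted in triplicate and converted to double strands by primer extension. It was incubated with 550 ng of human His-tagged MYC:MAX or MAX:MAX dimers from E. coli for 60 min at room temperature in Tris-KCl buffer, pH 7.5, with NP40, BSA and poly(dA-dT) competitor, and bound protein was detected with anti-MAX and secondary antibodies and scanned at 543 nm.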
Take “CCGGCTGATCGTGTGTATTAATAGCTAAGATTACTATATCGACG”: the binding signal is 1.12 log2 normalized fluorescence.

Consider “CCGGCTCACACGAGGTTTTAATAGCTAAGATTACTATATCGACG”, for which the binding signal is 3.32 log2 normalized fluorescence.

On to “CCGGCTGACATAGCGTATTAATAGCTAAGATTACTATATCGACG”, for which the binding signal was -0.366 log2 normalized fluorescence.

Take “CCGGCTGCCACGTGTTATTAATAGCTAAGATTACTATATCGACG”: the binding signal is 3.28 log2 normalized fluorescence.

Consider “CCGGCTGGCACGTGCTATTAATAGCTAAGATTACTATATCGACG”, for which the binding signal was 3.25 log2 normalized fluorescence.

As to “CCGGCTGACATTCAGTATTAATAGCTAAGATTACTATATCGACG”, the binding signal is 0.265 log2 normalized fluorescence.

On to “CCGGCTGATTCTCAGTATTAATAGCTAAGATTACTATATCGACG”, for which the binding signal is -0.684 log2 normalized fluorescence.

In the case of “CCGGCTGACACGTGTGTTTAATAGCTAAGATTACTATATCGACG”, the binding signal was 3.37 log2 normalized fluorescence.

Take “CCGGCTGAAGCGGGGTATTAATAGCTAAGATTACTATATCGACG”: the binding signal was 0.358 log2 normalized fluorescence.

Consider “CCGGCTGGCACGTGGGATTAATAGCTAAGATTACTATATCGACG”, for which the binding signal is 3.64 log2 normalized fluorescence.

Take “CCGGCTCACACGTCGTATTAATAGCTAAGATTACTATATCGACG”: the binding signal is 2.63 log2 normalized fluorescence.

With “CCGGCTGAAAAACCGTATTAATAGCTAAGATTACTATATCGACG”, the binding signal was -0.672 log2 normalized fluorescence.

Turning to “CCGGCGACCACGTGGTATTAATAGCTAAGATTACTATATCGACG”, the binding signal is 3.3 log2 normalized fluorescence.

On to “CCGGCTGACCGGTAGTATTAATAGCTAAGATTACTATATCGACG”, for which the binding signal was -0.573 log2 normalized fluorescence.

For the sequence “CCGGCCGGCACGTGGTGTTAATAGCTAAGATTACTATATCGACG”, the binding signal is 3.21 log2 normalized fluorescence.

Take “CCGGCTGGCACGTGGTATTAATAGCTAAGATTACTATATCGACG”: the binding signal is 3.26 log2 normalized fluorescence.

In the case of “CCGGCGGACACGAGGTATTAATAGCTAAGATTACTATATCGACG”, the binding signal was 3.32 log2 normalized fluorescence.

For the sequence “CCGGCTGACCACAAGTATTAATAGCTAAGATTACTATATCGACG”, the binding signal was 1.12 log2 normalized fluorescence.

With “CCGGCCAACACGTTGTATTAATAGCTAAGATTACTATATCGACG”, the binding signal was 3.07 log2 normalized fluorescence.

For the sequence “CCGGCTAACACGCGGTCTTAATAGCTAAGATTACTATATCGACG”, the binding signal is 3.15 log2 normalized fluorescence.

As for “CCGGCTGCCACGCGGAATTAATAGCTAAGATTACTATATCGACG”, the binding signal is 3.15 log2 normalized fluorescence.

As for “CCGGCTTGCACTTGGTATTAATAGCTAAGATTACTATATCGACG”, the binding signal is 0.423 log2 normalized fluorescence.

Take “CCGGCTGACACGTGTCGTTAATAGCTAAGATTACTATATCGACG”: the binding signal is 3.18 log2 normalized fluorescence.

Take “CCGGCTGACACGTGAGTTTAATAGCTAAGATTACTATATCGACG”: the binding signal was 3.25 log2 normalized fluorescence.

For the sequence “CCGGCGTACACGTGGTCTTAATAGCTAAGATTACTATATCGACG”, the binding signal was 3.35 log2 normalized fluorescence.

“CCGGCCGCGACGTGGTATTAATAGCTAAGATTACTATATCGACG”: the binding signal was 2.79 log2 normalized fluorescence.

Turning to “CCGGCTGCCATGTGGTTTTAATAGCTAAGATTACTATATCGACG”, the binding signal was 3.15 log2 normalized fluorescence.

With “CCGGCTGACGCCGTGTATTAATAGCTAAGATTACTATATCGACG”, the binding signal is 0.693 log2 normalized fluorescence.

Consider “CCGGCAGACACGATGTATTAATAGCTAAGATTACTATATCGACG”, for which the binding signal is 3.02 log2 normalized fluorescence.

With “CCGGCTTATACGTGATATTAATAGCTAAGATTACTATATCGACG”, the binding signal is 0.467 log2 normalized fluorescence.

As to “CCGGCTGACCCAAGGTATTAATAGCTAAGATTACTATATCGACG”, the binding signal is -0.0673 log2 normalized fluorescence.

As for “CCGGCTGAAGCCCGGTATTAATAGCTAAGATTACTATATCGACG”, the binding signal is -0.644 log2 normalized fluorescence.

On to “CCGGCGGACACGTGTGATTAATAGCTAAGATTACTATATCGACG”, for which the binding signal was 3.15 log2 normalized fluorescence.

Regarding “CCGGCGATCACGTGGTATTAATAGCTAAGATTACTATATCGACG”, the binding signal was 3.19 log2 normalized fluorescence.

“CCGGCTGACCCGTCGTATTAATAGCTAAGATTACTATATCGACG”: the binding signal is -0.382 log2 normalized fluorescence.

As to “CCGGCTGACAGACCGTATTAATAGCTAAGATTACTATATCGACG”, the binding signal is 0.179 log2 normalized fluorescence.

In the case of “CCGGCTGACACGTGGCCTTAATAGCTAAGATTACTATATCGACG”, the binding signal is 3.37 log2 normalized fluorescence.

For the sequence “CCGGCAGCCACGTGGTATTAATAGCTAAGATTACTATATCGACG”, the binding signal was 3.13 log2 normalized fluorescence.

“CCGGCTGACAGAACGTATTAATAGCTAAGATTACTATATCGACG”: the binding signal was -0.288 log2 normalized fluorescence.

Turning to “CCGGCTGACACGTTACATTAATAGCTAAGATTACTATATCGACG”, the binding signal was 3.06 log2 normalized fluorescence.

Consider “CCGGCAAACACGTTGTATTAATAGCTAAGATTACTATATCGACG”, for which the binding signal is 3.31 log2 normalized fluorescence.

As to “CCGGCTGACACGTTGTCTTAATAGCTAAGATTACTATATCGACG”, the binding signal was 3.12 log2 normalized fluorescence.

As to “CCGGCTGACGCGTGGTTTTAATAGCTAAGATTACTATATCGACG”, the binding signal was 3.21 log2 normalized fluorescence.

Regarding “CCGGCTGATACGCCGTATTAATAGCTAAGATTACTATATCGACG”, the binding signal is -0.497 log2 normalized fluorescence.

For “CCGGCTGAGATGGAGTATTAATAGCTAAGATTACTATATCGACG”, the binding signal was -0.522 log2 normalized fluorescence.

As to “CCGGCTGACGTACAGTATTAATAGCTAAGATTACTATATCGACG”, the binding signal was -0.0346 log2 normalized fluorescence.

With “CCGGCGAACACGTAGTATTAATAGCTAAGATTACTATATCGACG”, the binding signal was 2.25 log2 normalized fluorescence.

For “CCGGCTGATCCTACGTATTAATAGCTAAGATTACTATATCGACG”, the binding signal is -0.737 log2 normalized fluorescence.

As to “CCGGCGCACACGTGCTATTAATAGCTAAGATTACTATATCGACG”, the binding signal is 3.04 log2 normalized fluorescence.

Regarding “CCGGCTGAGGTCTTGTATTAATAGCTAAGATTACTATATCGACG”, the binding signal is -0.72 log2 normalized fluorescence.

As for “CCGGCGCACACGTGGTATTAATAGCTAAGATTACTATATCGACG”, the binding signal was 3.29 log2 normalized fluorescence.

Regarding “CCGGCTGAGGCGTCGTATTAATAGCTAAGATTACTATATCGACG”, the binding signal was -0.641 log2 normalized fluorescence.

Consider “CCGGCTCATACGTGGAATTAATAGCTAAGATTACTATATCGACG”, for which the binding signal is 1.28 log2 normalized fluorescence.

As to “CCGGCAGACACTTAGTATTAATAGCTAAGATTACTATATCGACG”, the binding signal was 0.466 log2 normalized fluorescence.

For the sequence “CCGGCTGACACGTGCCTTTAATAGCTAAGATTACTATATCGACG”, the binding signal was 3.18 log2 normalized fluorescence.

On to “CCGGCTCACACGTGATATTAATAGCTAAGATTACTATATCGACG”, for which the binding signal was 3.31 log2 normalized fluorescence.

“CCGGCTGATGTTTTGTATTAATAGCTAAGATTACTATATCGACG”: the binding signal is -0.281 log2 normalized fluorescence.

Take “CCGGCCCCCACGTGGTATTAATAGCTAAGATTACTATATCGACG”: the binding signal is 3.4 log2 normalized fluorescence.

As for “CCGGCTGAAGGATTGTATTAATAGCTAAGATTACTATATCGACG”, the binding signal was -0.589 log2 normalized fluorescence.

Turning to “CCGGCGAACATGTGGTATTAATAGCTAAGATTACTATATCGACG”, the binding signal is 3.2 log2 normalized fluorescence.

For the sequence “CCGGCTACTATGCCATGTTAATAGCTAAGATTACTATATCGACG”, the binding signal was 0.457 log2 normalized fluorescence.
